Bioassay records from PubChem BioAssay.
Shown are actives, neighbours in structure and some others; about 2.8% of the full set was active somewhere.
MITF TRPM1 HTS: activators of MITF-driven TRPM1 promoter reporter, primary screen, cell-based, SK-MEL-5, luciferase, single point | 300,000 compounds, 0.75% hits | AID 588334, 2011 | activation, % at 12.5 µM | SK-MEL-5 TRPM1-promoter luciferase, 24 h; % of positive control, neutral wells = 0;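 active = mean activation of at least 80% with every replicate also reaching 80%; inconclusive = mean reaches 80% but some replicate falls short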
Wnt act: Wnt/beta-catenin pathway activators, primary screen, cell-based, plate reader, single point; activation, % at 9.35 µM; Wnt/beta-catenin reporter cell assay, activator; 300,000 compounds, 1.2% hits; in the data active = activation above about 30%, passing the limit was not always enough; inconclusive = no clear call, values can overlap the other calls
esBAF inh: Bmi1 luciferase reporter increase in mESCs, primary screen, esBAF inhibitor project, mouse ES cells, Bmi1 luciferase knock-in, single point; reporter increase, % at 12.5 µM; 24 h; 100% = twice the neutral-well signal; 350,000 compounds, 2% hits; AID 602393, 2012; in the data active = activation above about 40%; inconclusive = no clear call, values can overlap the other calls;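 also: a rise in the Bmi1 reporter signal indicates esBAF inhibition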
FXN GAA850 act: FXN promoter activators, primary screen, cell-based, luciferase luminescence, HEK293 lucGAA850. HEK293 lucGAA850 FXN promoter luciferase reporter, 24 h; percent of 10 µM SAHA response. activation, % at 6 µM. 360,000 compounds, 0.56% hits;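 active = activation above the average of all compounds screened plus 3 SD, cutoff fixed separately per campaign, cut at about 7.5% in these data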
Large screens that a line does not name were inactive.

O=C(Nc1nccs1)c1ccc(N2CCOCC2)c([N+](=O)[O-])c1	Wnt act 42.6
CS(=O)(=O)c1ccc2nc(NC(=O)C3CCCO3)sc2c1 (centres undefined)	none (no result: esBAF inh)
O=C1N=c2ccccc2=C1c1sc(Nc2ccc(O)cc2)nc1O	none (no result: esBAF inh)
CCCc1cc(C(=O)Nc2cccnc2Cl)no1	none (no result: MITF TRPM1 HTS)
COc1cc2ccccc2nn1	none (no result: esBAF inh)
CN(C)c1ccc(NC(=O)c2ccc3nc[nH]c3c2)cc1	esBAF inh 48
COc1ccc(NC(=O)C2(C)CCN2Cc2cccc(OC)c2OC)cc1OC (centres undefined)	none (no result: MITF TRPM1 HTS)
CCCNC(=O)C[C@@H]1CC[C@@H]2[C@@H](COc3ccc(NC(=O)c4ccc(C(F)(F)F)cc4)cc3C(=O)N2C)O1	none (no result: MITF TRPM1 HTS, Wnt act, FXN GAA850 act)
CO[C@@H]1CN(C)C(=O)c2cc(NS(=O)(=O)CC(F)(F)F)ccc2OC[C@H](C)N(CCC(F)(F)F)C[C@H]1C	none (no result: MITF TRPM1 HTS, Wnt act, FXN GAA850 act)
O=C(Nc1ccccc1[N+](=O)[O-])C1COc2ccccc2O1 (centres undefined)	esBAF inh 45
Cc1ccc(C(=O)NC2CCC(C)CC2)s1 (centres undefined)	Wnt act 62 (no result: esBAF inh)
COc1ccc2[nH]c3c(=O)n(CCc4ccccc4)cnc3c2c1	Wnt act 36.8 (no result: esBAF inh)
O=C(Nc1ccc2c(c1)Cc1ccccc1-2)c1ccco1	MITF TRPM1 HTS 151.2, Wnt act 48.2
O=C(Nc1ccc(N2CCOCC2)c(Cl)c1)c1ccccc1F	MITF TRPM1 HTS inconclusive, esBAF inh 103 (no result: Wnt act)
CCOc1cccc(C(=O)Nc2cccc(-c3nnc(-c4ccccc4)o3)c2)c1	esBAF inh 43
Cc1nnc(CN(C)C(=O)c2cc(COc3ccc(C)c(C)c3)on2)o1	none
CC(=O)C1=C(O)C(=O)N(c2ccccn2)C1c1ccc(Cl)cc1 (centres undefined)	esBAF inh 47
Cc1cc(NC(=S)Nc2ccc(C)c(Cl)c2)n[nH]1	MITF TRPM1 HTS 91, Wnt act inconclusive (no result: esBAF inh)
COc1cc2c(OC(C)=O)c3c(c(-c4ccc5c(c4)OCO5)c2cc1OC)C(=O)OC3	none (no result: MITF TRPM1 HTS)
CCOC(=O)c1cccc(COC(=O)c2cccc(-c3nnc(-c4ccccc4)o3)c2)c1	Wnt act 55 (no result: esBAF inh)
CCC(=O)Nc1ccc2c(c1)Cc1cc([N+](=O)[O-])ccc1-2	MITF TRPM1 HTS 93, Wnt act 48, esBAF inh 81
COc1cccc(-n2cc(-c3ccc(F)cc3)[nH]c2=S)c1	esBAF inh 55
CCOc1ccc(/C=C2\CCC(C3CCCC3)C2=O)cc1OC (centres undefined)	none
O=[N+]([O-])c1cc(-c2cnc3ccccc3n2)ccc1Oc1ccc(Br)cc1	esBAF inh 44 (no result: MITF TRPM1 HTS, Wnt act)
COc1cccc(CNc2cccc(C(F)(F)F)c2)c1O	none
CC(=O)c1ccc(Nc2nc(N3CCOCC3)nc(N3CCOCC3)n2)cc1	esBAF inh 44
O=C(Nc1ccc(NC(=O)c2cccs2)cc1)c1ccc2c(c1)OCCO2	none
COc1ccc(N2CCN(C(=O)c3cc(=O)[nH]c4ccccc34)CC2)cc1	none
Clc1c(CSc2nc3ccccc3o2)nc2ccccn12	none (no result: Wnt act)
COc1ccc(NC(=O)N(C)C[C@@H]2Oc3cc(C#CCN(C)C)ccc3S(=O)(=O)N([C@@H](C)CO)C[C@H]2C)cc1	none (no result: MITF TRPM1 HTS, Wnt act, FXN GAA850 act)
O=C(C[C@H]1CC[C@@H]2[C@H](COC[C@H](O)CN2C(=O)c2ccccc2F)O1)N1CCN(c2ccccc2)CC1	none (no result: MITF TRPM1 HTS, Wnt act, FXN GAA850 act)
Cc1nnc(CN(C)C(=O)c2cc(COc3ccc(F)cc3Cl)on2)o1	esBAF inh 53
O=C(Nc1ccc(Cl)cn1)c1ccc2nccnc2c1	MITF TRPM1 HTS 126, Wnt act 37 (no result: esBAF inh)
C=C(C)CSc1nnc([C@@H]2CCCN2)o1	none (no result: esBAF inh)
C/C=C/c1cnc2c(c1)C(=O)N([C@H](C)CO)C[C@@H](C)[C@H](CN(C)C(=O)c1ccc3c(c1)OCO3)O2	none (no result: MITF TRPM1 HTS, Wnt act, FXN GAA850 act)
C[C@@H]1CN([C@@H](C)CO)C(=O)c2cc(N(C)C)ccc2O[C@@H](C)CCCCO[C@@H]1CN(C)C(=O)Nc1ccc(F)cc1	none (no result: MITF TRPM1 HTS, Wnt act, FXN GAA850 act)
Cc1nn(-c2ccccc2)c(C)c1C(=O)NCCc1ccccc1	MITF TRPM1 HTS 88
Cc1ccc(OCc2ccc(Br)cc2)c([N+](=O)[O-])n1	Wnt act 60.6 (no result: MITF TRPM1 HTS, esBAF inh, FXN GAA850 act)
O=c1oc2ccccc2cc1NCc1ccccc1O	MITF TRPM1 HTS 96.4, esBAF inh 63.3
C[C@@H]1CN([C@H](C)CO)C(=O)c2cc(NC(=O)c3ccccc3)ccc2O[C@@H](C)CCCCO[C@@H]1CN(C)C(=O)c1ccncc1	none (no result: MITF TRPM1 HTS, Wnt act, FXN GAA850 act)
O=C(Nc1ccc2ccccc2c1)c1cccnc1	none (no result: Wnt act)
CCOc1ccc(C(=O)COC(=O)c2cccc(-n3cnnn3)c2)cc1	esBAF inh 74
CO[C@@H]1CN(C)C(=O)c2cc(NC(=O)Nc3cc(F)ccc3F)ccc2OC[C@H](C)N(C(=O)c2ccccn2)C[C@H]1C	none (no result: MITF TRPM1 HTS, Wnt act, FXN GAA850 act)
CCC(=O)N/C(N)=N/c1nc(C)c2cc(OC)ccc2n1	esBAF inh 55 (no result: Wnt act)
CCN(CC)S(=O)(=O)c1cc(C(=O)Nc2ccc(Cl)cn2)ccc1C	MITF TRPM1 HTS 105 (no result: Wnt act)
COc1ccc(NC(=O)c2noc3c2CCC3)cc1	esBAF inh 94.9 (no result: MITF TRPM1 HTS)
CC(=O)c1ccc(OCc2cc(C(=O)N(C)CCOc3ccc(C)cc3)no2)cc1	MITF TRPM1 HTS 116 (no result: esBAF inh)
O=C(c1cc(=O)[nH]c2ccccc12)N1CCN(c2ccc([N+](=O)[O-])cc2)CC1	Wnt act 38.9
O=C(Nc1nccs1)c1ccc(-c2ccc(Cl)cc2)o1	MITF TRPM1 HTS 108.9, Wnt act 52.2 (no result: esBAF inh)
C[C@H]1CN([C@@H](C)CO)C(=O)Cc2cc(NC(=O)Nc3ccccc3)ccc2O[C@@H]1CN(C)C(=O)Nc1ccc(F)cc1	none (no result: MITF TRPM1 HTS, Wnt act, FXN GAA850 act)
Nc1ccc(/C=C/C(=O)c2cccs2)cc1	esBAF inh 68
Oc1ccc(/C=N/Nc2ccc(C(F)(F)F)cn2)c(O)c1	none (no result: esBAF inh)
O=C(c1cc(COc2ccc(F)cc2Cl)on1)N1CC2C[C@@H]3CC1C[C@H](C2)C3	esBAF inh 59
O=CNc1ccc2c(c1)Cc1cc([N+](=O)[O-])ccc1-2	none
CNC[C@@H]1Oc2ccc(NC(=O)NC3CCCCC3)cc2C(=O)N([C@H](C)CO)C[C@H]1C	none (no result: MITF TRPM1 HTS, Wnt act, FXN GAA850 act)
C[C@@H]1CN([C@H](C)CO)S(=O)(=O)c2ccc(/C=C/c3ccccc3)cc2O[C@H]1CN(C)C(=O)C1CC1	none (no result: MITF TRPM1 HTS, Wnt act, FXN GAA850 act)
CCOC(=O)Nc1ccc2c(C)cc(=O)oc2c1	MITF TRPM1 HTS 103, esBAF inh 43
Cc1cc(C)n(CC(O)COc2ccc(Cl)cc2Cl)n1 (centres undefined)	esBAF inh 52.3 (no result: MITF TRPM1 HTS)
COc1cc2c(cc1OC)CN(c1ncccc1[N+](=O)[O-])CC2	MITF TRPM1 HTS 93, esBAF inh inconclusive
COc1ccc(S(=O)(=O)N[C@@H]2CC[C@H](CCn3cc(-c4cccc(F)c4)nn3)O[C@@H]2CO)cc1	none (no result: MITF TRPM1 HTS, Wnt act, FXN GAA850 act)
COc1ccc(N2CSC3=C(C#N)C(c4cc(OC)c(OC)cc4OC)CC(=O)N3C2)c(OC)c1 (centres undefined)	none (no result: MITF TRPM1 HTS)
C[C@H](CO)N1C[C@H](C)[C@@H](CN(C)C(=O)Nc2ccc(C(F)(F)F)cc2)Oc2ccc(NC(=O)CCC(F)(F)F)cc2CC1=O	none (no result: MITF TRPM1 HTS, Wnt act, FXN GAA850 act)
